# Source: PubChem BioAssay
# This is a sample that favours compounds with a hit; in the whole collection about 4% have one here.
# D1 potentiator – potentiators of human D1 dopamine receptor. HEK293 TREx D1 cells, calcium flux, dopamine EC20 potentiation. 360,000 compounds, 0.036% hits. P21728. potentiation, % at 10 µM; in the data active = potentiation above about 30%; also: 0% is about no effect
# D1 ag – activates the human D1 dopamine receptor | activation, % at 2 µM | 360,000 compounds, 1% hits | P21728 | AID 504660 | HEK293 T-REx D1 cells, calcium flux, agonist mode; in the data active = activation above about 30%; also: 0% is about no effect
#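 Inducible HEK293 T-REx D1 cells, force-coupled to calcium signalling, were plated at 4000 cells/well with tetracycline and held overnight at 30 C. After no-wash calcium dye loading, compound-evoked calcium rise over 180 s flagged agonists.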
# Glioma ERSR ind – inducers of ER stress response in human glioma cells; U87-MG GRP78 promoter luciferase reporter, 16 h; Potency, µM, for inactives: at the highest dose activation, actives largely listed as activators; 420,000 compounds, 0.02% hits; also: potency is read from the fitted curve at half-maximal effect; series mostly up to about 76 µM; % of control where 0% means no effect; nearly all actives have a fitted effect of over 35% in size
#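 Stably transfected U87-MG human glioma cells carrying a GRP78-based luminescent sensor were seeded at 1000 cells/well, pin-dosed with compounds and incubated 16 h. Luciferase reagent was then added, and end-point luminescence was read after 10 min at room temperature.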
# TRHR agonist-1 – activates the human TRH receptor. P34981. TRHR cells, calcium flux fluo-8, FDSS agonist mode. activation, % at 2 µM. 360,000 compounds, 0.18% hits. AID 493084; in the data active = activation above about 30%; also: 0% is about no effect
# Target sequence (P34981 whole entry, looked up): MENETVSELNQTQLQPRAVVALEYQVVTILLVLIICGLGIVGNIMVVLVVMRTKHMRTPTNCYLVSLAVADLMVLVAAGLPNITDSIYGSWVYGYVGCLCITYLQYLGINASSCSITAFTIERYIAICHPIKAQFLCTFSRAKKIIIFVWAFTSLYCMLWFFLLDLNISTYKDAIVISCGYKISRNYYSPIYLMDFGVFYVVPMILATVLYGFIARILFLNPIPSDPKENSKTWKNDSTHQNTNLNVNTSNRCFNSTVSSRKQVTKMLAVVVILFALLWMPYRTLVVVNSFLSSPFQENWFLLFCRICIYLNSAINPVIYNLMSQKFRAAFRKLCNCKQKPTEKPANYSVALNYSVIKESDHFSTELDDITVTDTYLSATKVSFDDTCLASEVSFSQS
#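 TRHR-expressing cells loaded with fluo-8 calcium dye; 23 nL library compound pin-transferred, kinetic FDSS fluorescence (Ex 480/Em 530) recorded about 180 s for agonist-induced calcium release, before a 10 nM TRH EC20 addition for potentiator mode.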
# D1 antagonist – antagonists of human D1 dopamine receptor; 360,000 compounds, 3.2% hits; HEK293 TREx D1 cells, calcium flux, dopamine EC80; stronger effect = lower value; activity change, negative = inhibition, % at 10 µM; in the data active = activity change below about -30%; also: % is scaled to controls: 0 for no effect and ±100 for the full control effect
#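 Allosteric or orthosteric antagonism assessed as attenuation of the calcium response to EC80 dopamine, added 180 s after compound, in induced HEK293 Trex D1 cells loaded with no-wash calcium dye.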
# TRHR enhancer-1 – TRH receptor (human) allosteric enhancement; TRHR cells, fluo-8 calcium fluorescence, EC20 TRH enhancement; enhancement, % at 2 µM; 360,000 compounds, 0.66% hits; P34981; AID 493056; in the data active = enhancement above about 30%; also: 0% is about no effect
#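 Enhancer read-out: after compound pinning and an initial kinetic agonist-mode read, an EC20 of TRH (10 nM final) was injected and fluo-8 calcium signal (Ex 480/Em 530) followed at 1 s/cycle for 100 cycles in TRHR-expressing cells.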
# TRHR enhancer-2 – human TRH receptor allosteric enhancement confirmation; shares compounds with TRHR enhancer-1; TRH receptor cell assay, enhancer confirmation qHTS; activity change, negative = inhibition, % at 46.1 µM; 970 tested, under 10 active;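 also: compound effect scored on response to added TRH at EC20 of 10 nM; 0% is about no effect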
# TRHR agonist-2 – human TRH receptor agonism confirmation | Potency, µM (highest dose often 46.1 µM), for the others: at the highest dose activation, usual class: activators | AID 493078 | TRHR-expressing cells, agonist activation read-out | shares compounds with TRHR enhancer-1 | 970 compounds, 8% hits; also: potency is read from the fitted curve at half-maximal effect; 0% is about no effect; nearly all actives have a fitted effect of over 75% in size
# Numbers without * were called inactive; ? = inconclusive; . = no result given. Unless noted, calls follow the shape of the dose curve; as a rule, active = well fitted curve in the direction sought with a large enough effect; inconclusive = small, poorly fitted or top-dose-only effect, or another doubt; inactive = no such curve, though single readings can be large; an effect the other way counts as inactive or inconclusive.
SMILES,D1 potentiator,D1 ag,Glioma ERSR ind,TRHR agonist-1,D1 antagonist,TRHR enhancer-1,others
CN1CCc2nc3sc(C(=O)NC4CC4)c(N)c3cc2C1,-0.2,1.6,3.4%,0.4,7.9,-2.6,
O=C1Nc2ccccc2/C1=C/c1cnc[nH]1,-3.5,0.6,-3.6%,-0.6,-7.8,7.6,
Cc1ccc(-c2nc3ccccc3c(=O)n2-c2ccc(O)cc2)cc1,4.8,1.5,-1.0%,-0.5,-13.6,-2.8,
O=c1cc(C(F)(F)F)c2cc3c4c(c2o1)CCCN4CCC3,-8.0,329.5*,-5.9%,239.6*,-64.6*,5.8,
O=[N+]([O-])c1ccc(N2CCCCCC2)c2nonc12,5.6,526.5*,1.2%,142.1*,5.9,15.2,
CCCCCCCC/C=C\CCCCCCCC(=O)OC[C@@H](COP(O)(O)=S)OC,.,.,-0.5%,.,.,.,
CCS(=O)(=O)CCSP(=O)(OC)OC,.,.,-2.8%,.,.,.,
CCCCCCCCCCCCCCCC[N+](C)(C)C,-6.3,30.9*,-4.1%,0.0,-24.3,-15.4,
CC(C)CNP(=S)(c1ccccc1)C(C)(C)C (stereo unspecified),-2.2,1.3,-1.4%,0.3,4.9,43.1*,TRHR enhancer-2=-10.9;TRHR agonist-2=1.2%
Cc1cc(OCc2nn[nH]n2)c2c3c(c(=O)oc2c1)CCCC3,-1.2,-0.4,-3.8%,0.4,2.4,-1.3,
CCOc1ccccc1CNCCc1ccc2c(c1)OCO2,-7.9,12.2,-2.8%,0.0,18.8,0.9,
CN1CCN(c2ccc(N)cc2)CC1,-0.1,1.4,-3.5%,0.5,.,88.6*,TRHR enhancer-2=1.8;TRHR agonist-2=-0.3%
CCOC(=O)C1(CCc2ccccc2)CCN(Cc2ccc(NC(C)=O)cc2)CC1,-5.8,4.2,-4.7%,-0.1,15.6,-0.4,
NCCc1ccc(OCc2ccccc2)c(OCc2ccccc2)c1,-1.8,33.7*,-14.2%,4.4,10.7,1.7,
C=CCn1c(=O)/c(=C\c2ccccn2)s/c1=C(/C#N)C(=O)NCC1CCCO1 (stereo unspecified),-5.2,150.8*,3.3%,46.3*,-27.6,-9.5,TRHR enhancer-2=-0.8;TRHR agonist-2=?
CCN(CC)C(=O)N[C@H]1C=C2c3cccc4[nH]cc(c34)C[C@@H]2N(C)C1,.,.,-5.4%,.,.,.,
CCCCCCOc1ccc(CN2CCN(C)CC2)cc1,-9.6,30.8*,-2.2%,2.4,-17.8,2.0,
Cc1ccccc1-n1c(O)c(/C=C/C=Nc2ccccc2)c(=O)[nH]c1=O,4.7,40.6*,-4.8%,32.0*,-10.3,-1.6,TRHR enhancer-2=?;TRHR agonist-2=20.6µM*
NNC(=O)c1ccc(O)cc1,1.3,1.0,-1.2%,0.0,13.9,46.6*,TRHR enhancer-2=12.5;TRHR agonist-2=-0.7%
N=C1SCC(=O)N1Cc1ccccc1,-3.9,3.4,-2.2%,0.1,-31.1*,-5.6,
COc1ccc(CNCCc2cccc(F)c2)c2ccccc12,3.5,37.0*,.,2.2,28.8,18.1,
Oc1ccc(Cl)cc1CN1CCN(Cc2ccccc2)CC1,-8.2,2.8,-7.8%,0.7,-2.6,31.2*,
CC1CN=C(NCc2ccc(F)cc2)S1 (stereo unspecified),-3.6,11.0,-1.1%,21.9,-1.1,-4.6,
O=C(Nc1ccc(Cl)cc1)OC1CN2CCC1CC2 (stereo unspecified),-7.8,30.1*,-2.3%,1.7,-14.7,-5.0,
CN(CCOc1ccc(C=C2C(=O)NC(=O)NC2=O)cc1)c1ccccn1,-3.0,6.0,1.8%,0.1,25.1,6.2,
SMILES,D1 potentiator,D1 ag,Glioma ERSR ind,TRHR agonist-1,D1 antagonist,TRHR enhancer-1,others
Cn1c(O)c(/C=C/C=Nc2ccccc2)c(=O)n(C)c1=S,4.5,64.1*,-3.9%,44.6*,1.7,16.6,TRHR enhancer-2=-10.5;TRHR agonist-2=30.0%
O=C1NC(=O)C(=Cc2ccc(OCC(=O)N3CCOCC3)cc2)C(=O)N1,0.1,2.8,-2.4%,-2.7,-36.8*,6.0,
CC(C)N1CC=C(c2c[nH]c3ccccc23)CC1,7.8,4.6,-3.8%,0.4,0.7,-4.1,
O=c1c2ccccc2nc(-c2ccccc2)n1-c1ccc(O)cc1,-3.1,2.1,-4.5%,0.1,-18.0,46.5*,TRHR enhancer-2=3.9;TRHR agonist-2=-0.7%
COc1ccc(CNCCc2c(C)[nH]c3ccc(OC(F)(F)F)cc23)c(OC)c1,-2.0,99.2*,-6.7%,13.3,-55.3*,-4.1,
O=C(O)COc1nc(Cl)c(Cl)cc1Cl,.,.,1.1%,.,.,.,
CCOc1ccc(CNCCc2ccc3c(c2)OCO3)cc1,-8.0,30.5*,0.1%,1.5,-8.0,1.1,
Nc1cc(N2CCNCC2)c([N+](=O)[O-])cc1Cl,-15.0,2.7,-5.9%,0.5,-41.9*,3.8,
O=C1NC(=O)N(CCC2=CCCCC2)C(=O)/C1=C/c1cccs1,0.8,2.4,-4.2%,0.5,5.4,1.4,
CN1C(=O)C(O)N=C(c2ccccc2)c2ccccc21 (stereo unspecified),-0.9,2.4,-2.6%,0.5,13.1,-4.5,
